Screen size: about 190,000 compounds; about 1,300 (0.68%) were called active. Rule as the data show it: active = inhibition above about 50%; inactive = the rest. The list comes from a sample in which actives are over-represented; it also holds similar structures and randomly drawn compounds.
Molecular target: Mannose-6-phosphate isomerase (Homo sapiens) (UniProt P34949)
Assay: MPI inhibition at elevated mannose 6-phosphate – biochemical, fluorescence intensity, high mannose 6-phosphate, primary screen (AID 1220)
Settings: recombinant PMI enzyme, coupled fluorescence intensity; at 20 µM; stronger effect = higher value

Mannose-6-phosphate isomerase (Homo sapiens), sequence (P34949 whole entry, looked up): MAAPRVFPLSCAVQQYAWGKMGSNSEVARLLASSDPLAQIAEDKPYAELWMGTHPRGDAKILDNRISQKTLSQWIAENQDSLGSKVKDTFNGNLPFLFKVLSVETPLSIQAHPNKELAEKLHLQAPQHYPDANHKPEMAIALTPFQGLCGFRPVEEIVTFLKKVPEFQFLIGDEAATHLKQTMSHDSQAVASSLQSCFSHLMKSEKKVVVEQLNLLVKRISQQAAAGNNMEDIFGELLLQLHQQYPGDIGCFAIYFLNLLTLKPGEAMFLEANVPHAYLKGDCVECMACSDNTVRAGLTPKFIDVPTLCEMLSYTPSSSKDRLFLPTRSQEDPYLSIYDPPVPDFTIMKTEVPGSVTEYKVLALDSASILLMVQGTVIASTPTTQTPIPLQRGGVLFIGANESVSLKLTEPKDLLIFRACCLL

inhibition, inactive:
COc1ccc(OCC(O)COc2ccc(OC)cc2)cc1 -1.9%, O=C(CSC1=NCCS1)Nc1cccc2ccccc12 2.9%, CCC(C)(C(=O)NC1CCCCC1)N(Cc1cccs1)C(=O)c1ccccn1 (centres undefined) -2%, Nc1cc(-c2ccc(Br)cc2)nn1S(=O)(=O)c1cccc2nsnc12 11.3%, Cc1cc([N+](=O)[O-])ccc1NC(=O)C[n+]1ccc(N(C)C)cc1 -1.5%, Cn1cccc1C(=O)C(=O)Nc1ccc(Cl)cc1 -0.1%, CC(=O)Nc1ccc(S(=O)(=O)N=S(C)(C)=O)cc1 15.7%, CCN(Cc1ccncc1)S(=O)(=O)c1ccc(C(C)=O)cc1 -13.6%, Cc1cc(NC(=O)COc2cccc(C)c2C)no1 4.6%, COCc1cc(C)[nH]c(=O)c1C#N -5.6%, COc1cccc(=O)c2c(C)n(-c3cc(C)cc(C)c3)c(C)c12 29.9%, CSc1nc(-c2ccccc2)c(-c2ccccc2)[nH]1 -9.1%, O=C(COc1cccc2cccnc12)Nc1ccccc1 5.4%, COc1cc(C2NC(=O)NC(O)(C(F)(F)F)C2C(=O)c2ccc(Cl)cc2)ccc1O (centres undefined) 2.5%, COC(=O)C1C(c2ccc(N(C)C)cc2)C(C(=O)OC)S(=O)(=O)CS1(=O)=O (centres undefined) 15%, CCOC(=O)Cc1c(C)c2c(O)cc(O)cc2oc1=O 33.5%, O=C(Cn1nc(-c2ccccc2)ccc1=O)Nc1cccc(NC(=O)c2ccccn2)c1 -11.7%, OCCCc1cn(-c2ccccc2)c2ccccc12 -13.6%, CC1=CC(C)(C)N=C(NC#N)N1 2.4%, CCN(CC)c1ccc(NC(=O)c2ccccc2)cc1S(=O)(=O)Nc1ccccc1OC 9.4%, Cc1ccc(-n2nnnc2Sc2nc([N+](=O)[O-])nn2C)cc1 18.5%, O=C(NC(Cc1c[nH]c2ccccc12)C(=O)NCCCN1CCOCC1)c1cccs1 (centres undefined) 11.4%, COCCNC(=O)Cn1c(=O)n(CCCCCC(=O)NCc2ccc3c(c2)OCO3)c(=O)c2sccc21 -13.4%, COc1ccc2c(c1)O[C@H](c1ccc3c(c1)OCO3)[C@@H](O)C2=O -2.7%, CN1C=CC2=C(C#N)C(N)C(C#N)(C#N)C(c3ccccc3)C2C1 (centres undefined) 18.5%, O=C(NCC1CCCO1)C(=O)NCC(c1ccco1)N1CCN(c2ccccc2)CC1 (centres undefined) -4.7%, CCCN=Cc1c(CCC)[nH]n(-c2nc3ccccc3s2)c1=O 4.7%, O=C1c2ccccc2C(=O)c2c1ccc1c(=O)n(-c3ccccc3)[nH]c21 30.4%, O=S(=O)(N/N=C/c1ccc(F)cc1)c1ccccc1 4.7%, O=[N+]([O-])c1cc(-c2ncccn2)cs1 -6.6%, COc1cc(C)ccc1OCCOCCOc1cccc2ccc(C)nc12 8.5%, Cc1nn2c(c1-c1ccc(Cl)cc1)N=C(c1ccco1)CC2c1ccccc1 (centres undefined) 0.1%, CC(=O)c1ccc(NC(=S)N2CCN(c3cccc(Cl)c3)CC2)cc1 -8.9%, CCOC(=O)/C(=N\O)C1=NC(C)(C)Cc2ccccc21 -11.3%, NC(=O)Cc1ccc(C(=O)c2ccccc2F)s1 -7%, COc1cccc(N2CCN(c3ccc(S(=O)(=O)N4CCCC4)cc3)CC2)c1 18.6%, CC1CCN(C2(O)C(=O)Nc3ccc(Br)cc32)CC1 (centres undefined) -1.3%, CCOC(=O)c1cn2ccc(C)cc2n1 10%, NS(=O)(=O)c1ccc(NC(=S)NCc2ccc3c(c2)OCO3)cc1 17.1%, Cc1ccc(C(C)C)c(OCC(=O)N2CCOCC2)c1 4.1%, CNCC(O)COc1cccc(OC)c1 (centres undefined) 9.8%, CC(C)N(C(=O)CSc1nnc(CN2CCCCCC2=O)n1-c1ccccn1)C(C)C -4.7%, CCN1/C(=C/c2ccc3cc(C)ccc3[n+]2CC)Sc2ccccc21 -14.4%, Cc1nnc(SCC(=O)c2ccc(C(C)C)cc2)s1 7.2%, CCOc1ccccc1NS(=O)(=O)c1cn(C)nc1C -10.4%, Cc1ccc2nc(N3CCCCC3)c(C=O)c(=O)n2c1 -6.8%, O=C(c1ccc(Cl)nc1)N1CCc2ccccc2C1 5.7%, Cc1noc(C)c1S(=O)(=O)N1CCCC(C(=O)Nc2ccc(Cl)cn2)C1 (centres undefined) -3%, COc1ccc(Cc2n[nH]c(=S)n2C)cc1Br 0.8%, CN(C)c1ccc(N=Cc2nc(-c3ccccc3)oc2O)cc1 31%, COc1ccc(CN2CCNC(=O)C2CC(=O)N2CCCCO2)c(OC)c1 (centres undefined) 27.5%, Cc1ccc(OCC(=O)c2cc(C)n(Cc3cccs3)c2C)c([N+](=O)[O-])n1 26.4%, COC(=O)/C=C1\N/C(=N\c2nc(C)cc(C)n2)N(c2ccc(C)cc2)C1=O -5.3%, O=C1C=C(NCc2ccccc2)c2ccccc2C1=O 7.9%, CN1C(=O)c2cccc3c(S(=O)(=O)NCc4ccco4)ccc1c23 1.8%, O=C(Nc1nc(-c2cccs2)cs1)c1ccco1 12.4%, COc1ccc(/C=N\NC(=O)c2cccc(Br)c2)c(OC)c1 3%, Cc1nnc(NC(=O)Oc2ccccc2)s1 4.4%, COc1ccc(/C(N)=N/OC(=O)COc2ccccc2Cl)cc1 6.3%, CCOC(=O)N1CCN(C(=O)CSc2ccc3nnc(-c4ccncc4)n3n2)CC1 8.4%

inhibition, active:
CCC(=O)Nc1cc2[nH]c(=O)cc(C)c2cc1C 54.6%, Cc1ccc(Cl)cc1-c1ccc(C=Nc2ccc(N3CCOCC3)cc2)o1 52.4%, COc1ccc(OC)c(-c2csc(NC(=O)c3ccc(OCC4CCCO4)cc3)n2)c1 (centres undefined) 104%, COc1ccc(NC(=S)Nc2cccc(C(C)=O)c2)cc1OC 50.5%, O=[N+]([O-])c1ncccc1Oc1nc(-c2cccnc2)nc2ccccc12 65.8%, O=C(Oc1cccc2cccnc12)c1cccc(N2C(=O)C3C4CCC(C4)C3C2=O)c1 (centres undefined) 51.9%, CCOc1cc(NC(=S)NCC2CCCO2)c(OCC)cc1NC(=O)c1ccc(C)cc1 (centres undefined) 58.2%, CCOc1ccc(C(=O)N[C@H](C(=O)Nc2cccc(S(=O)(=O)N3CCCCC3)c2)C(C)C)cc1 57.6%, CNC(=S)N(Cc1ccco1)Cc1cc2cc3c(cc2[nH]c1=O)OCCO3 52.2%, Cc1ccc(C2C(C#N)=C(N)Oc3c2sc2ccccc32)o1 (centres undefined) 57.5%, Cc1[nH][nH]c(=O)c1C(c1c(C)[nH][nH]c1=O)c1cn(Cc2cccc3ccccc23)c2ccccc12 56%, CN(C)c1ccc(C(=S)N2CCN(C(=S)Nc3cccc4ccccc34)CC2)cc1 51.7%, CN(C)c1ccc(N/C=C/C(=O)C(F)(F)F)cc1 56.5%, CCOc1ccc(NCC2CCOC(C)(C)C2)cc1 (centres undefined) 50.9%

— PubChem BioAssay AID1220 (Sanford-Burnham Center for Chemical Genomics, 2008)
